Test results taken from PubChem BioAssay AID1159580 (chemical genetic matrix, 2015).
About 2,000 (36%) of roughly 5,500 compounds were called active. Roughly 18% stayed inconclusive and do not appear here. Rule as the data show it: active = normalized growth mostly below about 0.91 (no sharp cut-off); inconclusive = no clear call, values can overlap the other calls; inactive = mostly above about 0.92. This is one part of the list.

Assay: chemical genetic growth profiling, strain panel (AID 1159580);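 also: tested at 20 µM; growth read once vehicle control cultures reached saturation at 30 °C; 1 = growth at the plate median or of vehicle wells; lower values mean less growth of the strain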
Conditions: growth OD

Measured: normalized growth

O=c1cc(-c2cc(O)c(O)c(O)c2)oc2cc(O)cc(O)c12
inactive: S. cerevisiae deletion strains, locus YJR075W, strain HOC1, active compounds read low 1.02 | S. cerevisiae deletion strains, locus YKL009W, strain mrt4, active compounds read low 0.99 | S. cerevisiae deletion strains, locus YKL068W, active compounds read low 0.962 | S. cerevisiae deletion strains, locus YKL085W, strain MDH1 (second series), active compounds read low 0.996 | S. cerevisiae deletion strains, locus YKL085W, strain MDH1, active compounds read low 0.996 | S. cerevisiae deletion strains, locus YKL160W, strain elf1, active compounds read low 0.934 | S. cerevisiae deletion strains, locus YKL190W, strain CNB1, active compounds read low 0.992 | S. cerevisiae deletion strains, locus YKR001C, strain vps1, active compounds read low 0.986 | S. cerevisiae deletion strains, locus YKR026C, strain gcn3, active compounds read low 1.01 | S. cerevisiae deletion strains, locus YKR091W, strain srl3, active compounds read low 1.01 | S. cerevisiae deletion strains, locus YLL001W, strain dnm1, active compounds read low 0.961 | S. cerevisiae deletion strains, locus YLL026W, active compounds read low 1.01 | S. cerevisiae deletion strains, locus YLL041C, strain sdh2, active compounds read low 1 | S. cerevisiae deletion strains, locus YLR027C, strain aat2, active compounds read low 0.974 | S. cerevisiae deletion strains, locus YLR039C, strain RIC1, active compounds read low 0.966 | S. cerevisiae deletion strains, locus YLR058C, strain SHM2, active compounds read low 0.999 | S. cerevisiae deletion strains, locus YLR102C, strain apc9, active compounds read low 0.995 | S. cerevisiae deletion strains, locus YLR113W, strain HOG1, active compounds read low 0.998 | S. cerevisiae deletion strains, locus YLR221C, strain rsa3, active compounds read low 0.928 | S. cerevisiae deletion strains, locus YLR258W, strain gsy2, active compounds read low 0.967 | S. cerevisiae deletion strains, locus YLR262C, strain YPT6 (second series), active compounds read low 0.905 | S. cerevisiae deletion strains, locus YLR262C, strain YPT6, active compounds read low 1.05 | S. cerevisiae deletion strains, locus YLR268W, strain sec22, active compounds read low 0.976 | S. cerevisiae deletion strains, locus YLR320W, strain mms22, active compounds read low 0.897 | S. cerevisiae deletion strains, locus YLR330W, strain CHS5, active compounds read low 0.994 | S. cerevisiae deletion strains, locus YLR342W, strain FKS1 (second series), active compounds read low 0.986 | S. cerevisiae deletion strains, locus YLR342W, strain FKS1, active compounds read low 0.964 | S. cerevisiae deletion strains, locus YLR357W, strain rsc2, active compounds read low 0.856 | S. cerevisiae deletion strains, locus YLR370C, strain arc18, active compounds read low 0.924 | S. cerevisiae deletion strains, locus YLR371W, strain rom2, active compounds read low 0.985 | S. cerevisiae deletion strains, locus YLR384C, strain iki3, active compounds read low 0.993 | S. cerevisiae deletion strains, locus YLR418C, strain cdc73, active compounds read low 1.02 | S. cerevisiae deletion strains, locus YML016C, strain PPZ1, active compounds read low 0.994 | S. cerevisiae deletion strains, locus YML032C, strain rad52, active compounds read low 0.999 | S. cerevisiae deletion strains, locus YML120C, strain ndi1, active compounds read low 0.948 | S. cerevisiae deletion strains, locus YML124C, strain tub3, active compounds read low 0.998 | S. cerevisiae deletion strains, locus YMR058W, strain fet3, active compounds read low 0.941 | S. cerevisiae deletion strains, locus YMR078C, strain ctf18, active compounds read low 0.998 | S. cerevisiae deletion strains, locus YMR125W, strain sto1, active compounds read low 1.03 | S. cerevisiae deletion strains, locus YMR129W, active compounds read low 1.01 | S. cerevisiae deletion strains, locus YMR205C, strain PFK2, active compounds read low 0.961 | S. cerevisiae deletion strains, locus YMR223W, strain ubp8, active compounds read low 0.964 | S. cerevisiae deletion strains, locus YMR231W, strain pep5, active compounds read low 1 | S. cerevisiae deletion strains, locus YMR263W, strain SAP30, active compounds read low 0.999 | S. cerevisiae deletion strains, locus YMR307W, strain GAS1, active compounds read low 1.09 | S. cerevisiae deletion strains, locus YNL067W, strain RPL9B, active compounds read low 1.01 | S. cerevisiae deletion strains, locus YNL071W, strain lat1, active compounds read low 0.979 | S. cerevisiae deletion strains, locus YNL128W, strain TEP1, active compounds read low 0.953 | S. cerevisiae deletion strains, locus YNL183C, strain NPR1, active compounds read low 0.966 | S. cerevisiae deletion strains, locus YNL233W, strain BNI4, active compounds read low 1.01 | S. cerevisiae deletion strains, locus YNL248C, strain rpa49, active compounds read low 1.02 | S. cerevisiae deletion strains, locus YNL250W, strain rad50, active compounds read low 0.966 | S. cerevisiae deletion strains, locus YNL271C, strain bni1, active compounds read low 0.978 | S. cerevisiae deletion strains, locus YNL298W, strain CLA4, active compounds read low 0.985 | S. cerevisiae deletion strains, locus YNL307C, strain MCK1, active compounds read low 1.01 | S. cerevisiae deletion strains, locus YNL322C, strain KRE1 (second series), active compounds read low 0.991 | S. cerevisiae deletion strains, locus YNR049C, strain mso1, active compounds read low 1.01 | S. cerevisiae deletion strains, locus YNR052C, strain pop2, active compounds read low 0.999 | S. cerevisiae deletion strains, locus YOL006C, strain TOP1, active compounds read low 1.08 | S. cerevisiae deletion strains, locus YOL012C, strain htz1 0.547 | S. cerevisiae deletion strains, locus YOL147C, strain pex11, active compounds read low 1.01 | S. cerevisiae deletion strains, locus YOR001W, strain rrp6, active compounds read low 0.987 | S. cerevisiae deletion strains, locus YOR061W, strain CKA2, active compounds read low 0.997 | S. cerevisiae deletion strains, locus YOR069W, strain VPS5, active compounds read low 1 | S. cerevisiae deletion strains, locus YOR070C, strain gyp1, active compounds read low 0.962 | S. cerevisiae deletion strains, locus YOR080W, strain dia2, active compounds read low 0.993 | S. cerevisiae deletion strains, locus YOR083W, strain WHI5, active compounds read low 0.916 | S. cerevisiae deletion strains, locus YOR106W, strain vam3, active compounds read low 0.926 | S. cerevisiae deletion strains, locus YOR136W, strain idh2, active compounds read low 0.995 | S. cerevisiae deletion strains, locus YOR144C, strain elg1, active compounds read low 1.01 | S. cerevisiae deletion strains, locus YOR184W, strain ser1, active compounds read low 1.01 | S. cerevisiae deletion strains, locus YOR231W, strain MKK1, active compounds read low 1.04 | S. cerevisiae deletion strains, locus YOR265W, strain rbl2, active compounds read low 0.99 | S. cerevisiae deletion strains, locus YOR270C, strain vph1, active compounds read low 0.888 | S. cerevisiae deletion strains, locus YOR290C, strain snf2, active compounds read low 0.942 | S. cerevisiae deletion strains, locus YOR316C, strain cot1, active compounds read low 0.987 | S. cerevisiae deletion strains, locus YPL051W, strain arl3, active compounds read low 0.931 | S. cerevisiae deletion strains, locus YPL055C, strain LGE1, active compounds read low 1.03 | S. cerevisiae deletion strains, locus YPL078C, strain atp4, active compounds read low 0.98 | S. cerevisiae deletion strains, locus YPL106C, strain sse1, active compounds read low 0.929 | S. cerevisiae deletion strains, locus YPL240C, strain hsp82, active compounds read low 1.01 | S. cerevisiae deletion strains, locus YPL256C, strain CLN2, active compounds read low 1.06 | S. cerevisiae deletion strains, locus YPR119W, strain clb2, active compounds read low 1.01 | S. cerevisiae deletion strains, locus YPR141C, strain kar3, active compounds read low 0.971 | S. cerevisiae deletion strains, locus YPR163C, strain tif3, active compounds read low 0.988 | S. cerevisiae deletion strains, locus YPR167C, strain met16, active compounds read low 1.01 | S. cerevisiae deletion strains, strain wtn01, active compounds read low 1 | S. cerevisiae strains, strain wild type, active compounds read low 0.996
active: S. cerevisiae deletion strains, locus YNL209W, strain ssb2, active compounds read low 0.875
